Values joined by “and” are separate entries in the source; they are usually repeats but may differ in a detail not shown here. Equal entries are not always repeated. About 79,000 compounds went through this panel and 15% of them were active in at least one assay; those are over-represented in the sample as a whole. Some structures have more than one record in an assay (separate samples or runs), and their calls can disagree. Active and inactive are the calls of the source. Cut-off read from the data, not from the text of the source: active = growth inhibition above about 70%; inactive = the rest.
Columns and labels:
[1] = NCI Yeast Anticancer Drug Screen. Data for the rad50 strain (AID 155);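 note: 0% = growth of vehicle-only cultures of the same strain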; details: S. cerevisiae rad50 strain growth inhibition; at 50.0 µM; stronger effect = higher value
Method in brief: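 DNA repair mutant yeast, compound exposure, growth read-out; inhibition is taken relative to vehicle.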

[2] = NCI Yeast Anticancer Drug Screen. Data for the mec2-1 strain (AID 157); details: S. cerevisiae mec2-1 strain, at 50.0 µM, stronger effect = higher value
Method in brief: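 Test agents were screened against the mec2-1 yeast strain, with defined DNA repair or cell cycle alteration. Growth was scored as inhibition against vehicle-only controls.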

[3] = NCI Yeast Anticancer Drug Screen. Data for the sgs1 mgt1 strain (AID 161);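 note: 0% = growth of cultures given vehicle only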; details: S. cerevisiae sgs1 mgt1 strain, at 50.0 µM, stronger effect = higher value
Method in brief: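 Test agents were incubated with a DNA-repair-mutant yeast strain. Growth was then read and compared against vehicle-treated controls.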

[4] = NCI Yeast Anticancer Drug Screen. Data for the cln2 rad14 strain (AID 165);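 note: 0% = growth equal to vehicle treated cultures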; details: S. cerevisiae cln2 rad14 strain, at 50.0 µM, stronger effect = higher value
Method in brief: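 Growth of compound-exposed yeast (cln2 rad14 genotype) measured and expressed as inhibition relative to vehicle.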

[5] = NCI Yeast Anticancer Drug Screen. Data for the bub3 strain (AID 167); details: S. cerevisiae bub3 mutant strain, at 50.0 µM, stronger effect = higher value
Method in brief: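 In this screen, a yeast mutant lacking normal mitotic checkpoint function is challenged with compound. Relative growth versus vehicle gives the inhibition value.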

[6] = NCI Yeast Anticancer Drug Screen. Data for the mlh1 rad18 strain (AID 175); details: S. cerevisiae mlh1 rad18 strain growth inhibition; at 50.0 µM; stronger effect = higher value
Method in brief: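 In this whole-cell yeast screen, a strain with altered DNA damage repair is challenged with compound, and its growth is measured against matched vehicle-treated controls.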

Row | SMILES | growth inhibition [1] | growth inhibition [2] | growth inhibition [3] | growth inhibition [4] | growth inhibition [5] | growth inhibition [6]
1 | NC(=O)Nc1ccc(Cl)cc1 | -17.2% (inactive) and 22.5% (inactive) | -11.8% (inactive) and -9.35% (inactive) | -24.8% (inactive) and -5% (inactive) | -17.9% (inactive) and -12.5% (inactive) | -4.2% (inactive) and -17.1% (inactive) | -10.9% (inactive) and 15.4% (inactive)
2 | O=C(O)CSc1nc2ccccc2s1 | -8.8% (inactive) and -6.9% (inactive) | 1.7% (inactive) and -9.8% (inactive) | -0.85% (inactive) and -11.6% (inactive) | -28.8% (inactive) and -12% (inactive) | 9.45% (inactive) and -33.6% (inactive) | -12.7% (inactive) and -48% (inactive)
3 | C=CCSC1=NC(=O)C(CCCC)C(=O)N1C (configuration not stated) | 7.75% (inactive) and -1.7% (inactive) | 2.65% (inactive) and 7.25% (inactive) | 4.25% (inactive) and 6.3% (inactive) | -35.5% (inactive) and -24.9% (inactive) | -22% (inactive) and 7.5% (inactive) | 10.8% (inactive) and 7.5% (inactive)
4 | O=C(O)C1CCCCC1 | -5.9% (inactive) and -10.2% (inactive) | -22.6% (inactive) and -8.45% (inactive) | -13.7% (inactive) and 22.7% (inactive) | 5.95% (inactive) and -13.2% (inactive) | 2.15% (inactive) and 2.55% (inactive) | 8.3% (inactive) and 17.1% (inactive)
5 | O=C(CCl)OCCC1CCCCC1 | 9.3% (inactive) and -7.6% (inactive) | -16.7% (inactive) and -17.1% (inactive) | 5.15% (inactive) and -10.8% (inactive) | -8.7% (inactive) and -29.4% (inactive) | 5.6% (inactive) and 6.1% (inactive) | 1.4% (inactive) and -16.4% (inactive)
6 | O=C(O)c1cc(O)c(O)c(O)c1 | 5.3% (inactive) and 1.55% (inactive) | -12.6% (inactive) and -7.9% (inactive) | 2.2% (inactive) and 15.6% (inactive) | 15.6% (inactive) and -9.5% (inactive) | 2.25% (inactive) and 2.85% (inactive) | 5.8% (inactive) and 3% (inactive)
7 | CC1=NN(c2ccc([N+](=O)[O-])cc2)C(=O)C1[N+](=O)[O-] (configuration not stated) (tested in a mixture with another compound) | 20.1% (inactive) and 26.6% (inactive) | 1.95% (inactive) and 2.9% (inactive) | 12.3% (inactive) and 34.4% (inactive) | 14.8% (inactive) and 13.1% (inactive) | -1.75% (inactive) and -1.25% (inactive) | 3.35% (inactive) and 12.8% (inactive)
8 | NC(=O)c1nnn(Cc2ccccc2)c1N | 5.55% (inactive) and 31.2% (inactive) | 5.6% (inactive) and -1.5% (inactive) | -3.05% (inactive) and -4.65% (inactive) | -4.65% (inactive) and -1.95% (inactive) | 6.9% (inactive) and -5.2% (inactive) | 9.6% (inactive) and 3.3% (inactive)
9 | O=C(O)C1=C/C(=C(/c2ccccc2)c2cc(C(=O)O)c(O)c3ccccc23)c2ccccc2C1=O | 4.2% (inactive) and -7.7% (inactive) | -29.1% (inactive) and -27.1% (inactive) | -21.2% (inactive) and -34.4% (inactive) | 22.7% (inactive) and 23.1% (inactive) | -9.45% (inactive) and -3.8% (inactive) | -1.45% (inactive) and -4.1% (inactive)
10 | O=c1c(O)c(-c2ccc(O)c(O)c2)oc2cc(O)ccc12 | -15.2% (inactive) and -57% (inactive) | -14.6% (inactive) and -40.4% (inactive) | -3.25% (inactive) and -24.9% (inactive) | 0.2% (inactive) and -25% (inactive) | -15.1% (inactive) and -48.1% (inactive) | -3.7% (inactive) and -37.3% (inactive)
11 | Cc1ccc(C2=Nc3c(N)nc(N)nc3NC(c3ccccc3)C2)cc1 (configuration not stated) | 78.3% (active) and 79.8% (active) | 81.8% (active) and 79.5% (active) | 89.2% (active) and 89.4% (active) | 63.5% (inactive) and 62.7% (inactive) | 75.8% (active) and 77.4% (active) | 90% (active) and 88.4% (active)
12 | CC(C)(C)OC(=O)C1CCON1C1OC(C(O)CO)C2OC(C)(C)OC21 (configuration not stated) | -3.45% (inactive) and 48.1% (inactive) | 7.85% (inactive) and 43% (inactive) | 2.4% (inactive) and 57.9% (inactive) | -8.25% (inactive) and 19% (inactive) | 13.2% (inactive) and 38.5% (inactive) | 10.8% (inactive) and 59.4% (inactive)
13 | O=C(O)c1cc(N=C=S)ccc1-c1c2ccc(=O)cc-2oc2cc(O)ccc12 | 6.3% (inactive) and 32.9% (inactive) | 3.7% (inactive) and 31.5% (inactive) | -4.85% (inactive) and 15.3% (inactive) | 6% (inactive) and 16.6% (inactive) | -9.75% (inactive) and -4.1% (inactive) | 4.95% (inactive) and 45.9% (inactive)
14 | CCC(C(=O)O)c1ccccc1 (configuration not stated) | 10.7% (inactive) and 12.6% (inactive) | 5.4% (inactive) and 3.95% (inactive) | 9.4% (inactive) and 1.25% (inactive) | -12.2% (inactive) and -29.8% (inactive) | -19.6% (inactive) and -1.9% (inactive) | 22.4% (inactive) and 2.4% (inactive)
15 | CCOC(=O)C(=Cc1ccco1)C(=O)OCC | 38.5% (inactive) and 10.2% (inactive) | 37.1% (inactive) and -24.6% (inactive) | 7.75% (inactive) and -0.5% (inactive) | 23.8% (inactive) and 8.8% (inactive) | -4.65% (inactive) and -9.25% (inactive) | 19.8% (inactive) and -19.1% (inactive)
16 | CC(=O)C(C)(CCC#N)CCC#N | -7.25% (inactive) and 12.7% (inactive) | 12.1% (inactive) and -9.2% (inactive) | -1.4% (inactive) and -1% (inactive) | -3.95% (inactive) and -36.5% (inactive) | 9.35% (inactive) and -5.15% (inactive) | -12.1% (inactive) and 27% (inactive)
17 | CC(C)C1CCC(NC(=O)Nc2ccccc2)CC1 (configuration not stated) | 79.5% (active) and 20.6% (inactive) | 48.5% (inactive) and 20.3% (inactive) | 70.5% (active) and 43.2% (inactive) | 46.2% (inactive) and -3.5% (inactive) | 66.7% (inactive) and 23.6% (inactive) | 81.1% (active) and 44.8% (inactive)
18 | O=C(NCc1ccccc1)C1C(=O)C(=O)N(Cc2ccccc2)C1=O (configuration not stated) | -29.4% (inactive) and 4.55% (inactive) | -22.6% (inactive) and 0.8% (inactive) | -12.2% (inactive) and -8.45% (inactive) | 2% (inactive) and 14% (inactive) | -8.8% (inactive) and -3.45% (inactive) | -36% (inactive) and 2.6% (inactive)
19 | O=C(Nc1nn[nH]n1)c1nc(-c2ccccc2)cc(=O)[nH]1 | -15.6% (inactive) and -10.2% (inactive) | -3.75% (inactive) and 9.5% (inactive) | 7.35% (inactive) and 5.4% (inactive) | -49.8% (inactive) and 1.15% (inactive) | 5.7% (inactive) and -5.95% (inactive) | 1.95% (inactive) and -2.25% (inactive)
20 | N=C(N)/C=C\C(=O)O | 1.65% (inactive) and 2.05% (inactive) | -9.35% (inactive) and -13.2% (inactive) | 4.4% (inactive) and -11.1% (inactive) | 17.4% (inactive) and 14.3% (inactive) | -21.4% (inactive) and -33.8% (inactive) | -4.9% (inactive) and -14.8% (inactive)
21 | O=C(O)/C=C/c1ccccc1 | 15.1% (inactive) and 41.8% (inactive) | 16.6% (inactive) and 2.4% (inactive) | 27.5% (inactive) and 7.65% (inactive) | 14.8% (inactive) and 7.35% (inactive) | 4.1% (inactive) and 19.3% (inactive) | 22.2% (inactive) and 31.9% (inactive)
22 | CC(C)(C)OC(=O)N1CCCC1C(=O)O (configuration not stated) | -2% (inactive) and 4.9% (inactive) | -22.3% (inactive) and 2.55% (inactive) | 3.05% (inactive) and 3.8% (inactive) | 6.05% (inactive) and -24.8% (inactive) | 11.6% (inactive) and -5.25% (inactive) | 2.45% (inactive) and 4.55% (inactive)
